Experimental data taken from PubChem BioAssay AID1159580 (chemical genetic matrix, 2015).
Hit rate of the full screen: of about 5,500 compounds, about 2,000 (36%) were called active. About 18% were inconclusive and are not listed. Cut-off read from the data, not from the text of the source: active = normalized growth mostly below about 0.91 (no sharp cut-off); inconclusive = no clear call, values can overlap the other calls; inactive = mostly above about 0.92. This is one part of the list.

Experiment: chemical genetic growth profiling, strain panel (AID 1159580);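 note: tested at 20 µM; growth read once vehicle control cultures reached saturation at 30 °C; 1 = growth at the plate median or of vehicle wells; lower values mean less growth of the strain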
Conditions: S. cerevisiae deletion strains, growth OD

Measured: normalized growth

CN[C@@H]1[C@@H](O)C(OC2[C@@H](N)C[C@@H](N)[C@H](O[C@H]3O[C@H](C(C)O)[C@@H](O)[C@H](O)[C@H]3N)[C@H]2O)OC[C@]1(C)O (stereo not given in full)
inactive: locus YAL021C, strain ccr4, hits give low values 0.963 | locus YAL026C, strain drs2, hits give low values 0.984 | locus YAL030W, strain snc1, hits give low values 0.986 | locus YBL061C, strain skt5, hits give low values 0.978 | locus YBR009C, strain hhf1, hits give low values 0.989 | locus YBR023C, strain chs3, hits give low values 0.973 | locus YBR171W, strain sec66, hits give low values 0.968 | locus YBR231C, strain swc5, hits give low values 0.991 | locus YBR279W, strain paf1, hits give low values 0.981 | locus YCL011C, strain gbp2, hits give low values 0.969 | locus YCL016C, strain dcc1, hits give low values 0.976 | locus YCL061C, strain MRC1, hits give low values 0.985 | locus YCL069W, strain vba3, hits give low values 0.966 | locus YCR088W, strain abp1, hits give low values 0.978 | locus YDL005C, strain med2, hits give low values 0.967 | locus YDL040C, strain nat1, hits give low values 0.997 | locus YDR001C, strain nth1, hits give low values 0.982 | locus YDR069C, strain doa4, hits give low values 0.969 | locus YDR137W, strain rgp1, hits give low values 1.02 | locus YDR159W, strain sac3, hits give low values 0.969 | locus YDR195W, strain ref2 0.973 | locus YDR297W, strain sur2, hits give low values 0.979 | locus YDR334W, strain swr1, hits give low values 0.967 | locus YDR335W, strain msn5, hits give low values 0.979 | locus YDR392W, strain spt3, hits give low values 0.938 | locus YEL003W, strain gim4, hits give low values 0.982 | locus YEL037C, strain rad23, hits give low values 0.977 | locus YEL061C, strain CIN8 (second series), hits give low values 0.985 | locus YER015W, strain faa2, hits give low values 0.964 | locus YER016W, strain bim1, hits give low values 0.981 | locus YER111C, strain swi4, hits give low values 0.977 | locus YER155C, strain BEM2 (second series), hits give low values 0.966 | locus YFR010W, strain ubp6, hits give low values 0.971 | locus YGL167C, strain pmr1, hits give low values 0.977 | locus YGL173C, strain kem1, hits give low values 0.96 | locus YGL227W, strain vid30, hits give low values 0.98 | locus YGL240W, strain doc1, hits give low values 0.977 | locus YGL253W, strain hxk2, hits give low values 0.963 | locus YHR013C, strain ard1, hits give low values 0.976 | locus YHR027C, strain rpn1, hits give low values 0.977 | locus YHR030C, strain SLT2, hits give low values 1.05 | locus YHR079C, strain IRE1, hits give low values 1.05 | locus YHR142W, strain chs7, hits give low values 0.966 | locus YJL092W, strain hpr5, hits give low values 0.96 | locus YJL095W, strain BCK1 (second series), hits give low values 0.966 | locus YJL095W, strain BCK1, hits give low values 0.989 | locus YJL115W, strain asf1, hits give low values 0.984 | locus YJL129C, strain trk1, hits give low values 0.97 | locus YJL154C, strain vps35, hits give low values 0.976 | locus YJL164C, strain tpk1, hits give low values 0.984 | locus YJL166W, strain qcr8, hits give low values 0.982 | locus YJL187C, strain SWE1, hits give low values 0.988 | locus YJR066W, strain TOR1, hits give low values 0.995 | locus YKL160W, strain elf1, hits give low values 0.988 | locus YKR026C, strain gcn3, hits give low values 0.979 | locus YKR091W, strain srl3, hits give low values 0.971 | locus YLL001W, strain dnm1, hits give low values 0.988 | locus YLL026W, hits give low values 0.971 | locus YLL041C, strain sdh2, hits give low values 0.976 | locus YLR027C, strain aat2, hits give low values 0.973 | locus YLR113W, strain HOG1, hits give low values 0.995 | locus YLR221C, strain rsa3, hits give low values 0.974 | locus YLR258W, strain gsy2, hits give low values 0.969 | locus YLR262C, strain YPT6 (second series), hits give low values 1.02 | locus YLR320W, strain mms22, hits give low values 0.976 | locus YLR342W, strain FKS1, hits give low values 0.972 | locus YLR357W, strain rsc2, hits give low values 0.977 | locus YLR370C, strain arc18, hits give low values 0.962 | locus YLR384C, strain iki3, hits give low values 0.958 | locus YML120C, strain ndi1, hits give low values 0.981 | locus YMR058W, strain fet3, hits give low values 0.985 | locus YMR125W, strain sto1, hits give low values 0.975 | locus YMR129W, hits give low values 0.989 | locus YMR205C, strain PFK2, hits give low values 1.01 | locus YMR231W, strain pep5, hits give low values 0.965 | locus YNL071W, strain lat1, hits give low values 0.975 | locus YNL183C, strain NPR1, hits give low values 0.942 | locus YNL209W, strain ssb2, hits give low values 0.994 | locus YNL248C, strain rpa49, hits give low values 0.987 | locus YNL322C, strain KRE1 (second series), hits give low values 0.967 | locus YNR049C, strain mso1, hits give low values 0.979 | locus YOR001W, strain rrp6, hits give low values 0.969 | locus YOR070C, strain gyp1, hits give low values 0.974 | locus YOR080W, strain dia2, hits give low values 0.975 | locus YOR083W, strain WHI5, hits give low values 0.976 | locus YOR106W, strain vam3, hits give low values 0.964 | locus YOR231W, strain MKK1, hits give low values 1.04 | locus YOR265W, strain rbl2, hits give low values 0.983 | locus YOR270C, strain vph1, hits give low values 0.981 | locus YOR290C, strain snf2, hits give low values 0.954 | locus YPL051W, strain arl3, hits give low values 0.983 | locus YPL078C, strain atp4, hits give low values 0.995 | locus YPL106C, strain sse1, hits give low values 0.988 | locus YPL240C, strain hsp82, hits give low values 0.977 | locus YPL256C, strain CLN2, hits give low values 1.02
